Here are results for 35 compounds from PubChem BioAssay (EPA / NIEHS).

The source made the active and inactive calls. Rule for the calls: active = hit-call score of the fitted dose curve at least 0.9, where 1 is the maximum; inactive = score below 0.9.

One may read the AC50 as the concentration giving half of the maximal activity seen.

Read-out in one experiment: growth arrest and DNA damage 45 (GADD45B), GADD45B (gene 4616)
The experiment is described as follows: LTEA_HepaRG_GADD45B: Life Technologies and Expression Analysis (LTEA) Assay for growth arrest and DNA damage 45 (GADD45B) using HepaRG (AID 2283461). To be noted: mRNA level, 48 h; actives raise or lower the signal. In a few lines:
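Differentiated human HepaRG cells in serum-free induction medium exposed 48 h in duplicate to eight concentrations, top 100 uM, half-log steps, 0.5% DMSO. GADD45B mRNA by TaqMan qRT-PCR, normalized to ACTB, GAPDH, POLR2A; bidirectional fit versus DMSO.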
For the compound `COc1cccc(C(=O)NN(C(=O)c2cc(C)cc(C)c2)C(C)(C)C)c1C`, the result was inactive.
Same read-out and setting: under `Cc1cc(C2CC2)nc(Nc2ccccc2)n1` stands “inactive”; under `CNC(=O)Oc1cccc2c1OC(C)(C)O2`, “inactive”.
Same read-out and setting: under `CC(C1CC1)C(O)(Cn1cncn1)c1ccc(Cl)cc1` (centres undefined) stands “inactive”.
On to `CSc1nnc(C(C)(C)C)c(=O)n1N`, for which the compound was called inactive.
`CCCOCC(=Nc1ccc(Cl)cc1C(F)(F)F)n1ccnc1`: the AC50 is 92 µM (active).
As for `COP(=O)(NC(C)=O)SC` (centres undefined), the call was inactive.
The same measure, in the same setting: the value for `CCOC(=O)COc1cc(-c2nn(C)c(OC(F)F)c2Cl)c(F)cc1Cl` was “inactive”.
On to `CN(C)C(=O)Nc1cccc(C(F)(F)F)c1`, for which the outcome was inactive.
With `Nc1nc(N)nc(NC2CC2)n1`, the outcome was inactive.
`CN(C)NC(=O)CCC(=O)O`: the compound was called inactive.
For `CNC(=O)ON=C(SC)C(=O)N(C)C`, the result was inactive.
On the same count and under the same terms, under `CCc1cccc(C)c1N(C(=O)CCl)C(C)COC` (centres undefined) stands “inactive”.
Still for that read-out and setting: the value for `CCOP(=S)(OCC)Oc1ccc2c(C)c(Cl)c(=O)oc2c1` was “inactive”.
On to `CNc1cnn(-c2cccc(C(F)(F)F)c2)c(=O)c1Cl`, for which the AC50 was 50 µM (active).
As to `CC(C)[C@H](C(=O)O[C@H](C#N)c1cccc(Oc2ccccc2)c1)c1ccc(Cl)cc1`, the compound was classed as inactive.
On to `COc1ccc(C(=CC(=O)N2CCOCC2)c2ccc(Cl)cc2)cc1OC`, for which the compound was called inactive.
Same read-out and setting: the value for `CCOP(=O)(NC(C)C)Oc1ccc(SC)c(C)c1` (centres undefined) was “inactive”; that for `CSc1nc(NC(C)C)nc(NC(C)C)n1` was “inactive”.
With `CC1(C(=O)Nc2ccc(O)c(Cl)c2Cl)CCCCC1`, the result was inactive.
For `CCNc1nc(Cl)nc(NC(C)(C)C#N)n1`, the outcome was inactive.
On the same count and under the same terms, under `CNC(=O)ON=C(C)SC` stands “inactive”.
On to `Nc1c(Cl)cc([N+](=O)[O-])cc1Cl`, for which the AC50 is 11.9 µM (active).
As for `CC(COc1ccc(Oc2ccccc2)cc1)Oc1ccccn1` (centres undefined), the compound was classed as inactive.
The same measure, in the same setting: the value for `C#CC(C)(C)NC(=O)c1cc(Cl)cc(Cl)c1` was “inactive”.
Still for that read-out and setting: under `CCCSP(=O)(OCC)Oc1ccc(Br)cc1Cl` (centres undefined) stands “inactive”.
As for `FC(F)C(F)(F)OCC(Cn1cncn1)c1ccc(Cl)cc1Cl` (centres undefined), the call was inactive.
On the same count and under the same terms, the value for `C[Si](Cn1cncn1)(c1ccc(F)cc1)c1ccc(F)cc1` was “inactive”; that for `CCOP(=S)(OCC)Oc1cc(C)nc(C(C)C)n1` was “inactive”; that for `CCCCN(CC)c1c([N+](=O)[O-])cc(C(F)(F)F)cc1[N+](=O)[O-]` was “inactive”.
The same measure, in the same setting: under `C#CCC1=C(C)C(OC(=O)C2C(C=C(C)C)C2(C)C)CC1=O` (centres undefined) stands “inactive”.
On the same count and under the same terms, the value for `CCOP(=S)(OCC)Oc1ccc([N+](=O)[O-])cc1` was “inactive”; that for `CCCSP(=O)(OCC)SCCC` was “inactive”; that for `Cc1ccn2nc(S(=O)(=O)Nc3c(F)cccc3F)nc2n1` was “inactive”.

Read-out in the next experiment: ABC Transporter (ABCC3), ABCC3 (gene 8714)
Description: LTEA_HepaRG_ABCC3: Life Technologies and Expression Analysis (LTEA) Assay for ABC Transporter (ABCC3) using HepaRG (AID 2283462). To be noted: mRNA level, 48 h; actives raise or lower the signal. In a few lines: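 Differentiated human HepaRG cells exposed 48 h in serum-free induction medium, 0.5% DMSO vehicle, 8-point half-log series to 100 uM in duplicate. ABCC3 mRNA by qRT-PCR, normalised to ACTB, GAPDH, POLR2A; bidirectional fit vs DMSO.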
Consider `COc1cccc(C(=O)NN(C(=O)c2cc(C)cc(C)c2)C(C)(C)C)c1C`, for which the result was inactive.
Same read-out and setting: the value for `O=C(O)c1cc(Oc2ccc(C(F)(F)F)cc2Cl)ccc1[N+](=O)[O-]` was “inactive”.
Same read-out and setting: the value for `Cc1cc(C2CC2)nc(Nc2ccccc2)n1` was “inactive”.
`CNC(=O)Oc1cccc2c1OC(C)(C)O2`: the outcome was inactive.
Take `CC(C1CC1)C(O)(Cn1cncn1)c1ccc(Cl)cc1` (centres undefined): the compound was called inactive.
The same measure, in the same setting: under `CSc1nnc(C(C)(C)C)c(=O)n1N` stands “inactive”; under `CCCOCC(=Nc1ccc(Cl)cc1C(F)(F)F)n1ccnc1`, “inactive”; under `COP(=O)(NC(C)=O)SC` (centres undefined), “inactive”.
Consider `CCOC(=O)COc1cc(-c2nn(C)c(OC(F)F)c2Cl)c(F)cc1Cl`, for which the result was inactive.
The same measure, in the same setting: the value for `CN(C)C(=O)Nc1cccc(C(F)(F)F)c1` was “inactive”.
`Nc1nc(N)nc(NC2CC2)n1`: the call was inactive.
Consider `CN(C)NC(=O)CCC(=O)O`, for which the result was inactive.
Still for that read-out and setting: under `CNC(=O)ON=C(SC)C(=O)N(C)C` stands “inactive”; under `CCc1cccc(C)c1N(C(=O)CCl)C(C)COC` (centres undefined), “inactive”; under `CCOP(=S)(OCC)Oc1ccc2c(C)c(Cl)c(=O)oc2c1`, “inactive”.
As to `CNc1cnn(-c2cccc(C(F)(F)F)c2)c(=O)c1Cl`, the result was inactive.
Still for that read-out and setting: the value for `CC(C)[C@H](C(=O)O[C@H](C#N)c1cccc(Oc2ccccc2)c1)c1ccc(Cl)cc1` was “inactive”; that for `COc1ccc(C(=CC(=O)N2CCOCC2)c2ccc(Cl)cc2)cc1OC` was “inactive”; that for `CCOP(=O)(NC(C)C)Oc1ccc(SC)c(C)c1` (centres undefined) was “inactive”.
Same read-out and setting: under `CSc1nc(NC(C)C)nc(NC(C)C)n1` stands “inactive”; under `CC1(C(=O)Nc2ccc(O)c(Cl)c2Cl)CCCCC1`, “inactive”.
Same read-out and setting: the value for `CCNc1nc(Cl)nc(NC(C)(C)C#N)n1` was “inactive”; that for `CNC(=O)ON=C(C)SC` was “inactive”; that for `Nc1c(Cl)cc([N+](=O)[O-])cc1Cl` was “inactive”.
As for `CC(COc1ccc(Oc2ccccc2)cc1)Oc1ccccn1` (centres undefined), the outcome was inactive.
Still for that read-out and setting: under `C#CC(C)(C)NC(=O)c1cc(Cl)cc(Cl)c1` stands “inactive”; under `CCCSP(=O)(OCC)Oc1ccc(Br)cc1Cl` (centres undefined), “inactive”.
For the compound `FC(F)C(F)(F)OCC(Cn1cncn1)c1ccc(Cl)cc1Cl` (centres undefined), the AC50 is 21.1 µM (active).
For `C[Si](Cn1cncn1)(c1ccc(F)cc1)c1ccc(F)cc1`, the compound was classed as inactive.
The same measure, in the same setting: under `CCOP(=S)(OCC)Oc1cc(C)nc(C(C)C)n1` stands “inactive”; under `CCCCN(CC)c1c([N+](=O)[O-])cc(C(F)(F)F)cc1[N+](=O)[O-]`, “inactive”; under `C#CCC1=C(C)C(OC(=O)C2C(C=C(C)C)C2(C)C)CC1=O` (centres undefined), “inactive”.
`CCOP(=S)(OCC)Oc1ccc([N+](=O)[O-])cc1`: the outcome was inactive.
Still for that read-out and setting: under `CCCSP(=O)(OCC)SCCC` stands “inactive”.
On the same count and under the same terms, the value for `Cc1ccn2nc(S(=O)(=O)Nc3c(F)cccc3F)nc2n1` was “inactive”.
